Inconclusive results are not listed. Activity calls are given as the source filed them. The call rests on the fitted dose curve; in most records, active means well fitted curve in the direction sought with a large enough effect; inconclusive means small, poorly fitted or top-dose-only effect, or another doubt; inactive means no such curve, though single readings can be large or run the other way.
Assay: qHTS of small molecules that selectively kill Giardia lamblia: GS isolate Assay for SAR
Settings: Giardia lamblia GS isolate viability; series mostly up to 38.3 µM; activity change, negative = inhibition: at the top concentration
Source text: Giardia lamblia is a human pathogen afflicting impoverished nations, and the most common cause of outbreaks of diarrhea in the United States. Giardia has been classified by the CDC as a category B bioterrorism organism. The favored anti giardiasis drugs in the US are metronidazole or tinidazole, compounds that have undesirable side effects. Moreover, increasing resistance to these drug regimens and recurrence remains a concern. It is thus clear that alternative drug treatments are needed.
In collaboration with the University of Maryland (College Park), a bioluminescence Giardia viability assay based on the trophozoites' ATP content was developed. This assay is suitable for high throughput screening, and miniaturized the assay for compound screening in 1536-well plates. The Molecular Libraries Small Molecule Repository (MLSMR) was screened against this assay to find compounds that selectively kill Giardia trophozoites (AID 540267). Selected compounds were re-acquired to confirm their trophozoite toxicity activity (AID 588397) and lead chemotypes were identified for medicinal chemistry optimization. The data herein is the result of the first round of SAR for this project. Decrease in luminescence signal indicative of tropozoite growth inhibition (inhibitors) is the desired outcome for this assay.
NIH Chemical Genomics Center [NCGC]
NIH Molecular Libraries Probe Centers Network [MLPCN]
Assay Submitter (PI): Osnat Herzberg, University of Maryland, College Park, MD.
Giardia assay media was dispensed to an assay plate at 2 ul / well volume. Twenty-three nanoliter / well compounds were pinned into the plates using the Kalypsys robotic system. Giardia trophozoites were dispensed into the well at a concentration of 100 cells / well and incubated anaerobically at 37C for 48 hours. After compound incubation, 4 ul/ well ATPLite 1-Step luminescence assay detection reagent was and the plates were incubated at room temperature. After 30 min of incubation with the detection reagent, luminescence signal was obtained using the PerkinElmer ViewLux plate reader. Data was then processed and normalized to both positive and negative controls. Biosafety level 2 laboratory practices were observed throughout the duration of this screen.

SMILES	activity change, negative = inhibition	outcome
Cc1ccnc(NC(=S)N2CCCN(c3cccc(C(F)(F)F)c3)CC2)c1	-22.1% (inactive)	
Cc1cc(C)nc(NC(=S)N2CCN(c3ccc(Cl)cc3Cl)CC2)c1	-6.72% [at 37.9 µM] (inactive)	
Cc1ccnc(NC(=S)Nc2cccc(C(F)(F)F)c2)c1	12.3% (inactive)	
Cc1cc(C)nc(NC(=S)N2CCN(c3ccc(Cl)cc3C(F)(F)F)CC2)c1	-7.54% [at 37.9 µM] (inactive)	
Cc1cc(C)nc(NC(=S)N2CCN(c3ccc(Cl)c(Cl)c3)CC2)c1	-30.3% (inactive)	
FC(F)(F)c1cc(N2CCN(C(=S)Nc3cc(Cl)ccn3)CC2)cc(C(F)(F)F)c1	7.15% (inactive)	
FC(F)(F)c1cccc(N2CCN(C(=S)Nc3nccc4ccccc34)CC2)c1		inactive
Cc1ccnc(NC(=S)N2CCN(c3cccc(C(F)(F)F)c3)CC2)c1	-32.4% [at 37.9 µM] (inactive)	
COc1ccnc(NC(=S)N2CCN(c3ncc(C(F)(F)F)cc3Cl)CC2)c1	15.5% [at 37.9 µM] (inactive)	
CSC(Cc1ccc(Cl)cc1)C(=O)Nc1ccc(Cl)cc1C(=O)O (stereo unspecified)	-22.2% (inactive)	
CC(Cc1ccccc1)C(=O)Nc1ccc(Cl)cc1C(=O)O (stereo unspecified)	-4.47% (inactive)	
Cc1ccnc(N=C(N)N2CCN(c3cccc(C(F)(F)F)c3)CC2)c1	-7.19% [at 37.9 µM] (inactive)	
COc1cccc(NC(=S)N2CCN(c3ccc(Cl)c(Cl)c3)CC2)n1	14.5% (inactive)	
COc1ccnc(NC(=S)N2CCN(c3ccc(Cl)cc3Cl)CC2)c1	-24.1% (inactive)	
S=C(Nc1cc(Cl)ccn1)N1CCN(c2cccc(Cl)c2Cl)CC1	17% (inactive)	
Cc1ccnc(NC(=S)N[C@@H]2CCN(c3cccc(C(F)(F)F)c3)C2)c1	23% (inactive)	
Cc1ccnc(NC(=S)N2CCCc3ccc(C(F)(F)F)cc32)c1	25.8% [at 37.9 µM] (inactive)	
COc1cccc(NC(=S)N2CCN(c3cc(Cl)cc(Cl)c3)CC2)n1	11.5% (inactive)	
Cc1cc(C)nc(NC(=S)N2CCN(c3ncccc3C#N)CC2)c1	6.52% (inactive)	
Cc1ccnc(NC(=S)N2CC3CN(c4cccc(C(F)(F)F)c4)CC3C2)c1 (stereo unspecified)	17.6% (inactive)	
Cc1ccnc(NC(=S)N2CC3CN(c4ncc(C(F)(F)F)cc4Cl)CC3C2)c1 (stereo unspecified)	-29.8% (inactive)	
Cc1nc(CN(C)c2ncnc3ccc(-c4ccc5[nH]ncc5c4)cc23)cs1	-56.4% (inactive)	
COc1ccnc(NC(=S)N2CCN(c3cccc(Cl)c3Cl)CC2)c1	-19.6% (inactive)	
FC(F)(F)c1cccc(N2CCN(C(=S)Nc3cc(C(F)(F)F)ccn3)CC2)c1	20.9% (inactive)	
Cc1cc(C)nc(NC(=S)N2CC3CN(c4ccc(Cl)cc4C(F)(F)F)CC3C2)c1 (stereo unspecified)	-26.8% (inactive)	
Cc1cc(C)nc(NC(=S)N2CCN(c3ccc([N+](=O)[O-])cc3Cl)CC2)c1	-33.6% (inactive)	

Reference: PubChem BioAssay AID720676 (National Center for Advancing Translational Sciences (NCATS), 2013)
